Sampled rows, rich in hits. Any-hit rate of the full collection: about 7.4%.
FLuc counter – inhibits or activates purified firefly luciferase, miR-21 counter-screen | purified FLuc, Km substrates, luminescence inhibition | P08659 | AID 588342 | Potency, µM (titrated, usually from 57.5 µM), for inactives: top-dose activity change, negative = inhibition, hits mostly inhibitors | actives 6.9% (n = 360,000);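 further: plate controls were vehicle for no effect and reference inhibitor for full effect; nearly all actives have a fitted effect of over 55% in size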
Target sequence (P08659 whole entry, looked up): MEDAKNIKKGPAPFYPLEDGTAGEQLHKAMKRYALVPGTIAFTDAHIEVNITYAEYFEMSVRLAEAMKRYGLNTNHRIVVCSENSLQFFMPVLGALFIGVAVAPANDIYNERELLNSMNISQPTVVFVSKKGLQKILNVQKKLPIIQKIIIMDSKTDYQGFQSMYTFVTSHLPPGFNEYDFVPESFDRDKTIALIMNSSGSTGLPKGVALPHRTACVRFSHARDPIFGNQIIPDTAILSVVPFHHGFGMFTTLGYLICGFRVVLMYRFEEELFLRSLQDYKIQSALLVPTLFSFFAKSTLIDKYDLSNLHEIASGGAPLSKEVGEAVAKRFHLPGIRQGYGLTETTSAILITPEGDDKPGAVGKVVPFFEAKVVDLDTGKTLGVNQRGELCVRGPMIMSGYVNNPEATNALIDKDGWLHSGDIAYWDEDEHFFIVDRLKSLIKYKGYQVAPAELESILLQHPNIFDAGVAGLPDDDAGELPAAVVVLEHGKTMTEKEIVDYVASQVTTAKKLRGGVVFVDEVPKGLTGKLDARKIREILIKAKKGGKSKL
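Biochemical qHTS of compounds, final roughly 60 µM downward over six points, against 10 nM purified firefly luciferase using Km concentrations of substrates (10 uM D-luciferin, 10 uM ATP) in Tris acetate pH 7.5 buffer; luminescence output.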
Rab9 prom act – Rab9 promoter activation; Potency, µM (top dose mostly 9.22 µM), without a hit: at the top dose activation, negative = inhibition, actives largely listed as activators; actives 2.8% (n = 320,000); Huh7 Rab9 promoter-luciferase reporter, luminescence, 24 h; further: % of control where 0% means no effect; nearly all actives have a fitted effect of over 60% in size
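Cell-based reporter: Huh7 stable for Rab9 promoter-driven luciferase, plated in reduced-serum medium with 10% FBS at 1500 cells/well, compound-treated 24 h at 37 °C, luminescence read after 10 min reagent.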
NPC1 prom act – activates the NPC1 promoter; Huh7 NPC1 promoter luciferase reporter, 24 h; Potency, µM (highest dose often 9.22 µM), without a hit: at the top dose activation, actives largely listed as activators; actives 2.4% (n = 320,000); AID 485313; further: % of control where 0% means no effect; nearly all actives have a fitted effect of over 60% in size
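Huh7 reporter cells (NPC1 promoter driving luciferase) are dosed with compound for 24 h at 37 °C, 5% CO2; luciferase detection reagent is then added and luminescence measured after 10 min at ambient temperature.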
SMN2 splice enh – enhancers of SMN2 splice variant expression. Potency, µM (series often up to 46.1 µM), for the others: at the top dose activity change, positive = activation, usual class: activators. HEK293 SMN2-luciferase splicing reporter, luminescence, 30-36 h. actives 2.8% (n = 210,000); further: % of control where 0% means no effect; nearly all actives have a fitted effect of over 55% in size
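HEK293 cells carry an SMN2 […]–luciferase reporter in which exon 7 inclusion puts luciferase in frame. Cells were plated 10-12 h before compound addition, then incubated 30-36 h at 37C. ONE-Glo luminescence was read; sodium butyrate at 4.5 mM final served as control.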
ELG1 genotoxic – inducers of genotoxicity in HEK293T ELG1-luciferase cells. HEK293T ELG1-luciferase reporter, luminescence, 16 h. Potency, µM (highest dose often 46 µM), inactives show at the highest dose activity change, positive = activation, most hits filed as activators. actives 1.3% (n = 330,000). AID 504466; further: % of control where 0% means no effect; nearly all actives have a fitted effect of over 60% in size
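Genotoxicity was scored as increased ELG1-luciferase reporter signal, measured by ONE-Glo luminescence (30 min, room temperature). Compound or vehicle exposure of the HEK293T reporter cells lasted 16 hr at 37°C.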
An asterisk follows results filed as active; u = inconclusive; x = not tested or not shown; [ ] = remark or other dose. The call rests on the fitted dose curve; in most records, active means well fitted curve in the direction sought with a large enough effect; inconclusive means small, poorly fitted or top-dose-only effect, or another doubt; inactive means no such curve, though single readings can be large; an effect the other way counts as inactive or inconclusive. Potency means the concentration at half of the fitted maximal effect.

SMILES	FLuc counter	Rab9 prom act	NPC1 prom act	SMN2 splice enh	ELG1 genotoxic
Cc1ccc(-n2nc3ccc(N)cc3n2)cc1	0.54µM*	0.5µM*	u	3.2µM*	1.4µM*
COc1ccc(/C=C2/SC(=O)NC2=O)cc1	4.3µM*	3.2µM*	u	x	u
COc1ccc(C(C)=O)cc1COC(=O)c1c(C)noc1C	0%	-11%	-1%	-2%	10%
CC(C)OC(=O)CSc1nc2cc3c(cc2cc1C#N)OCO3	0%	u	4µM*	u	u
O=C(Nc1nc2ccccc2s1)C1CCN(C(=O)c2ccco2)CC1	-7%	0%	0%	x	-14%
CCCOc1ccc(/C=N/NC(=S)Nc2ccccc2[N+](=O)[O-])c(O)c1	3.4µM*	-16%	3%	-87%	u
Cc1ccc(NC(=O)CSCC(=O)N(C)CC(=O)Nc2ccccc2C(F)(F)F)cc1	2%	-7%	-4%	x	-1%
O=C(CSc1ncccc1-c1nc2ccccc2[nH]1)NCc1ccco1	24µM*	26%	20%	-13%	u
COc1cccc(-c2cc(C(=O)NCc3ccco3)no2)c1	11µM*	1.8µM*	3.2µM*	11µM*	10µM*
CCOc1ccc(NC(=O)CCC(=O)NNC(=O)COc2ccc(C)cc2)cc1	1%	-2%	-9%	-13%	7%
O=C(NCCc1nc(-c2ccccc2)cs1)c1ccc(Br)cc1	15µM*	-6%	-6%	-5%[1.84 µM]	0%
CCN(Cc1ccccc1)C(=O)Cn1c(=O)oc2cc(S(=O)(=O)N3CCCCCC3)ccc21	1%	x	x	22%	x
O=C(Nc1cccc(NC(=O)c2ccccc2Cl)c1)c1ccc(F)cc1	u	-2%	2%	x	-1%
N=C1/C(=C\c2ccc(SCc3ccco3)o2)C(=O)N=C2SC=NN12	8.5µM*	22%	-1%	1%	6%
Cc1occc1C(=O)N/N=C/c1cccs1	u	u	u	25%	11%
CC(C)CCN1CCN(Cc2ccc(Sc3nncn3C)o2)CC1CCO (stereo not drawn)	-1%	11%	-7%	-9%	1%
O=C(NCCc1ccccn1)c1ccc(OC2CCN(CCc3ccccc3)CC2)cc1	19µM*	2.8µM*	3.2µM*	x	u
CCOc1ccc(N(Cc2cc3cc(C)ccc3[nH]c2=O)S(=O)(=O)c2ccccc2)cc1	-1%	-6%	-6%	x	-13%
Cc1nn(Cc2ccccc2Cl)c(C)c1NC(=O)c1cc(C(C)C)on1	-15%	x	x	u	x
Cc1ccc(C)c(N2CCN(C(=O)c3cc4c(=O)oc5ccccc5c4s3)CC2)c1	1%	x	x	-9%	x
Cc1cccc(CN2CCN(C(=O)CN(C)C(C)C(=O)Nc3ccc(C(N)=O)cc3)CC2)c1 (stereo not drawn)	5%	0%	-1%	x	2%
CCC1CCCCN1CCCNC(=O)c1ccc2c(c1)c(C)c(C)n2CC (stereo not drawn)	2%	2%	1%	x	-2%
C/C=C/C=C/C(=O)N1CC2(CC(c3cccc(NC(=O)CCCCC)c3)=NO2)C[C@H]1C(N)=O (stereo partly drawn)	-17%	-1%	-3%	x	-3%
Cc1ccc(N(Cc2ccccc2)C(=O)c2ccc(F)cc2)cc1	0%	0%	2%	x	4%
COc1ccc(Cn2c(/C=C/c3ccccc3)nc3ccccc32)cc1	0.85µM*	1.3µM*	2.5µM*	u	u
SMILES	FLuc counter	Rab9 prom act	NPC1 prom act	SMN2 splice enh	ELG1 genotoxic
C[C@H]1C=C(C(=O)NC2CC2)O[C@@H](OCc2ccc(CO)cc2)C1	-18%	0%	1%	x	9%
O=C(Nc1ccc2c(c1)CCC2)Nc1ccccc1F	0.67µM*	0.63µM*	0.45µM*	x	0.41µM*
Cc1ccc(-n2nc3c(=O)n(CCCC(=O)NCc4ccc(C)o4)nc(C)c3c2C)cc1	-16%	-1%	-3%	x	0%[9.26 µM]
COc1ccc(C2=NN(c3nc(C(=O)O)cs3)C(O)(C(F)(F)F)C2)c(OC)c1 (stereo not drawn)	11µM*	-4%	-1%	-4%	0%
COCCCNC(=O)c1ccc(Cn2c(SCc3cccc(C)c3)nc3cccnc32)cc1	11µM*	x	x	x	x
O=C(NC(=S)Nc1ccccc1)c1ccc(-c2ccccc2)cc1	-11%	u	u	-1%[1.84 µM]	7%
COc1ccccc1N1CCN(C(=O)c2ccc3c(c2)CCN3S(C)(=O)=O)CC1	0%	-15%	0%	x	-5%
Cc1ccc(NC(=S)NCc2ccco2)c(C)c1	2%	-2%	-2%	x	0%
C=CCN1C(=O)/C(=C/C=C2/N(CC)c3ccc(S(=O)(=O)N(C)C)cc3N2CC)SC1=S	u	-15%	-10%	-30%	-6%
CCc1ccc(C(=O)CSc2n[nH]c(-c3ccncc3)n2)cc1	24µM*	-1%	-1%	-9%	-3%
Cc1cc(N)c2cc(NC(=O)/C=C/c3ccccc3Cl)ccc2n1	13µM*	-20%	-8%	x	5%
COc1cccc(/C=C2\SC(=O)N(CC(=O)NC3CCS(=O)(=O)C3)C2=O)c1 (stereo not drawn)	17µM*	0%	-14%	x	6%
Cc1ccc(COc2ccc(-c3nnco3)cc2)cc1	9.5µM*	3.5µM*	2.2µM*	x	u
CC(C)CCNC(=O)C(CC(C)C)N(Cc1ccc2c(c1)OCO2)C(=O)c1snc(C(N)=O)c1N (stereo not drawn)	0%	1%	-5%	-14%	-14%
CSc1nc(-c2ccc(Cl)cc2)nn1S(=O)(=O)c1ccc(Cl)cc1	-19%	3.5µM*	26%	11µM*	u
Cc1nn(C)cc1/C=N/NC(=S)Nc1ccccc1	5.4µM*	2µM*	u	26%	17%
COC(=O)C(=O)C/C(=N/Nc1ncnc2ccccc12)c1ccc(Cl)cc1	9.5µM*	-1%	-7%	x	5%
COC(=O)c1ccc(NC(=O)C(=O)N2CCCC2)cc1	21µM*	u	2.8µM*	u	u
CC(C)CCNC(=O)C(=O)NCC1OCCCN1S(=O)(=O)c1cccs1 (stereo not drawn)	2%	2%	-6%	x	3%
Cn1cccc1C(=O)N1CCC2(CCCN(Cc3nccs3)C2)CC1	x	x	x	-1%	x
COc1ccc(C(OCC2CO2)c2ccc(OC)cc2)cc1 (stereo not drawn)	-5%	-1%	-3%	9%	5%
Cc1cc(Cl)ccc1OCC(=O)Nc1ccncc1	15µM*	-13%	-6%	x	u
O=C(C#Cc1ccccc1)NCc1ccccc1F	u	23%	6%	x	-16%
C=CCOc1ccc(-c2n[nH]c(=S)o2)cc1	24µM*	-2%	-1%	x	7%
CCCSc1nnc2c(n1)OC(c1sccc1C)Nc1ccccc1-2 (stereo not drawn)	u	x	x	3.2µM*	x
C/C(=N\NC(=O)COc1ccc(C(C)(C)C)cc1)c1ccc(-n2ccnc2)cc1	0.38µM*	u	28%	u	16%
COc1ccccc1/C=C\C(=O)NCC(=O)N/N=C(\C)Cc1ccccc1	0%	-3%	1%	x	1%
COc1cccc2cc(-c3nc(-c4ccccc4F)no3)c(=O)oc12	0.17µM*	x	x	x	x
COc1cc(OC)cc(-c2n[nH]c(=S)n2-c2ccc3c(c2)OCO3)c1	-16%	2%	0%	14%	4%
